Compound activity from PubChem.
G9a block: blocks human histone lysine methyltransferase G9a. Q96KQ7. G9a H3K9 monomethylation, AlphaScreen, 2 h. Potency, µM (top dose mostly 102 µM), inactives show at the top dose activity, negative = inhibition, actives largely listed as inhibitors. actives 8.8% (n = 350,000). AID 504332; further: on the % scale 0 is the no-effect control and ±100 the full control effect; nearly all actives have a fitted effect of over 75% in size
Target sequence (Q96KQ7 913-1193 limits assumed): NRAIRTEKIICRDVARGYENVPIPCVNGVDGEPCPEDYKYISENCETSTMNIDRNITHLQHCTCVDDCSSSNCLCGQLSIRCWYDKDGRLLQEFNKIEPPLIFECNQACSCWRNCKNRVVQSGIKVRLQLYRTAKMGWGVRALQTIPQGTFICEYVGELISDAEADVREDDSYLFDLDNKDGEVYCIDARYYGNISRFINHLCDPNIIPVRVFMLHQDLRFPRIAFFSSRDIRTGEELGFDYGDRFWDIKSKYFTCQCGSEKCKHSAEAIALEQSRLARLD
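Methyltransferase reactions run at room temperature for 2 h (20 nM enzyme, 500 nM biotin-H3K9 peptide, 20 uM SAM) after a 15 min compound preincubation; product detected by AlphaScreen beads and anti-H3K9me1 antibody.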
HP1b binding inh: blocks HP1-beta chromodomain binding to methylated histone tails; P83916; actives 0.56% (n = 390,000); AID 540317; Potency, µM (titrated, usually from 114 µM), for inactives: at the top dose activity change, negative = inhibition, hits mostly inhibitors; AlphaScreen HP1-beta / biotin-H3K9me3 peptide binding; further: nearly all actives have a fitted effect of over 70% in size
Target sequence (P83916 whole entry, looked up): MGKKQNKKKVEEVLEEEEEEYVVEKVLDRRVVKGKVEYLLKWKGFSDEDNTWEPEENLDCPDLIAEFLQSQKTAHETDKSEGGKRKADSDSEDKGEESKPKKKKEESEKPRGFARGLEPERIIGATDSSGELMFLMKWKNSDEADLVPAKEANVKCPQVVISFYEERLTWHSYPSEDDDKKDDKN
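Compound inhibition of the preformed complex between 50 nM HP1-beta and 50 nM biotinylated H3K9me3 peptide was read by AlphaScreen. Buffer was PBS pH 7.4 with 0.01% Tween-20. Incubations ran 30 min at room temperature, with 10 ug/mL donor/acceptor beads.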
L3MBTL1 block: inhibitors of human L3MBTL1. Q9Y468. AlphaScreen L3MBTL1–H3K9me1 peptide binding. Potency, µM (titrated, usually from 57.1 µM), for the others: at the highest dose activity, negative = inhibition, actives largely listed as inhibitors. actives 0.66% (n = 230,000). AID 485360; further: on the % scale 0 is the no-effect control and ±100 the full control effect; nearly all actives have a fitted effect of over 60% in size
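AlphaScreen proximity signal between nickel-chelate acceptor and streptavidin donor beads (final 10 ug/mL) reports binding of 50 nM L3MBTL1 to 75 nM biotin-H3 K9me1 peptide; complex incubated with compounds 30 min at room temperature; cefsulodin titration as control.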
JMJD2A Tudor: blocks the human JMJD2A Tudor domain; O75164; AlphaScreen JMJD2A-Tudor / H3K4me3 peptide binding; Potency, µM (titrated, usually from 114 µM), for the others: at the highest dose activity change, negative = inhibition, actives largely listed as inhibitors; actives 4.4% (n = 390,000); further: on the % scale 0 is the no-effect control and ±100 the full control effect; nearly all actives have a fitted effect of over 50% in size
BAZ2B block: BAZ2B (human) inhibition; AlphaScreen BAZ2B-H3K14Ac peptide displacement; Potency, µM (top dose mostly 114 µM), for the others: at the highest dose activity change, negative = inhibition, hits mostly inhibitors; Q9UIF8; actives 4.4% (n = 360,000); further: on the % scale 0 is the no-effect control and ±100 the full control effect; nearly all actives have a fitted effect of over 60% in size
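Complex of BAZ2B and biotin-H3K14Ac (50 nM apiece) forms over 30 min at RT, then faces library compounds up to 110 uM for another 30 min; AlphaScreen beads added, 20 min dark incubation, luminescence read.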
Sfp inh: Sfp phosphopantetheinyl transferase inhibition; Q9F4F7; Biochemical Sfp PPTase activity, qHTS; Potency, µM, for inactives: largest response in the series, negative = inhibition, most hits filed as inhibitors; actives 3.5% (n = 310,000); AID 1490;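 further: the enzyme is Sfp with the accession as filed and its product quenches rhodamine fluorescence; 0% = enzyme reaction without inhibitor and -100% = no enzyme wells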
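With Hepes-Na pH 7.6 buffer containing 10 mM MgCl2, Sfp (15 nM) modified BHQ-2-YbbR (12.5 uM) using rhodamine-CoA (5 uM). Two reads 30 minutes apart at 525/598 nm yielded each well's rate.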
* marks the source's active call; other numbers are inactive results; u = inconclusive; x = not tested or not shown; [ ] = another dose, or the depositor's remark. This is a sample that favours compounds with a hit; in the whole collection about 12% have one here. The call rests on the fitted dose curve; in most records, active means well fitted curve in the direction sought with a large enough effect; inconclusive means small, poorly fitted or top-dose-only effect, or another doubt; inactive means no such curve, though single readings can be large; an effect the other way counts as inactive or inconclusive. Potency means the concentration at half of the fitted maximal effect.

SMILES	G9a block	HP1b binding inh	L3MBTL1 block	JMJD2A Tudor	BAZ2B block	Sfp inh
O=C(NCCc1ccccc1)c1cccc(N2CCCC2=O)c1	-4%	41%	x	6%	-4%	7%
Cc1ccc(C)c(NC(=S)NCc2ccc3[nH]c4c(c3c2)CCCC4)c1	40µM*	u	-21%	50µM*	32µM*	-7%
CC(C)c1cc(=O)[nH]c(N2CCN(Cc3ccc4c(c3)OCO4)CC2)n1	-2%[0.501 µM]	10%	1%[2.29 µM]	-15%	-17%	16%
CCC12CCCN3CCC4(C(=C(C(=O)OC)C1)Nc1ccccc14)C32 (stereo unspecified)	2.8µM*	-11%	-2%	u	u	-1%
COc1cc(C(=O)NC2=C(C#N)CCC2)cc(OC)c1OC	50µM*	7%	-8%	-13%	-31%	19%
COc1cccc(NC(=O)CN(C)C(=O)c2cc3c(s2)CCC(C)C3)c1 (stereo unspecified)	-7%[12.7 µM]	7%	1%	-23%	2%	x
CC1CN(C(=O)c2ccc(-c3cccc(C(F)(F)F)c3)o2)CC(C)O1 (stereo unspecified)	u	8%	-5%	-5%	-5%	x
CCN(CC)c1cc(C)c2cc(NC(=O)/C=C/c3ccccc3Cl)ccc2n1	u	0%	x	-29%	-24%	x
COc1ccc(NC(=O)c2ccc3nc[nH]c3c2)c(OC)c1	19%	24%	-19%	-15%	u	18%
CCn1c(=O)c([N+](=O)[O-])c(Cl)c2ccccc21	-34%	46%	4%	-9%	2%	9%
CO/N=C(/C(=O)N[C@H]1C(=O)N2C(C(=O)O)=C(COC(C)=O)CSC12)c1csc(N)n1 (stereo partly specified)	3%[2.33 µM]	x	x	x	x	-32%
O=C1c2cccc3cccc(c23)C(=O)N1CC1CCN(CC(O)COc2ccc3ccccc3c2)CC1 (stereo unspecified)	10µM*	u	-1%	13µM*	u	8%
O=C(CN1C(=O)/C(=C2/SC(=S)N(CCS(=O)(=O)O)C2=O)c2ccccc21)Nc1cccc(Br)c1	x	50µM*	-10%	45µM*	x	x
CC(C)CCN1CCN(Cc2coc3ccccc3c2=O)CC1CCO (stereo unspecified)	11%	99%	0%	-4%	-15%	5%
CCN1CCN(c2ccc(S(=O)(=O)N3CCCCC3)cc2NC(=O)/C=C/c2ccc(OC(F)F)cc2)CC1	14µM*	-15%	-18%	-34%	4%	x
Cc1ccc(NC(=O)COCC(=O)Nc2ccc(C)cc2)cc1	x	32%	2%	-14%	2%	3%
COCCn1nnnc1C(c1ccc(OC)cc1)N1CCN(C(=O)c2ccco2)CC1 (stereo unspecified)	u	31%	x	-15%	-15%	6%
O=S(=O)(c1ccc(F)cc1F)N1CCN(c2nc(-c3cccs3)nc3ccccc23)CC1	x	2%	x	-16%	x	x
CCn1c(SCC(=O)N/N=C/C=C/c2ccco2)nnc1-c1ccccc1	16µM*	-11%	u	u	u	-29%
COC(=O)COc1ccc(C(C2C(=O)CC(C)(C)CC2=O)C2C(=O)CC(C)(C)CC2=O)cc1	32µM*	52%	x	13%	12%	56µM*
CN(C)C(CNC(=O)C1CCN(S(=O)(=O)c2cc(Cl)ccc2Cl)CC1)Cc1ccccc1 (stereo unspecified)	x	10%	x	-24%	x	x
COc1ccc(CN2CCCCCC2)cc1	x	24%	9%	1µM*	-1%	-14%
O=C(O)C(=O)/C(=C\c1cccc2ccccc12)c1ccc2ccccc2n1	8%	43%	x	-18%	4%	-3%
O=C1CC(c2ccccc2O)Oc2ccc(O)cc21 (stereo unspecified)	x	x	x	x	x	3%
Cc1cc(-c2n[nH]c(=S)n2-c2ccccc2)nn1C	8.9µM*	26%	0%	3.2µM*	-11%	79µM*
SMILES	G9a block	HP1b binding inh	L3MBTL1 block	JMJD2A Tudor	BAZ2B block	Sfp inh
Nc1ccccc1Sc1c[nH]c2ccccc12	45µM*	-16%	x	u	u	12%
c1ccc(-n2c(Cc3cn4ccsc4n3)nnc2N2CCOCC2)cc1	u	23%	-1%	50µM*	u	-8%
O=C(O)c1c[nH]ccc1=O	u	-32%	-12%	7.1µM*	u	-14%
COc1ccccc1CNC(=O)C(NS(=O)(=O)c1ccc2c(c1)CCN2C(C)=O)C(C)C (stereo unspecified)	-6%[59 µM]	9%	x	-14%	x	x
C=CCn1c2ccccc2c2nnc(SCN3C(=O)c4ccccc4C3=O)nc21	11%[12.7 µM]	12%	-10%	-5%	-25%	3%
Cc1cccc2nc(COc3ccc(-c4ccccc4)cc3)cn12	10%	x	-9%	x	u	45µM*
COc1ccc(S(=O)(=O)N2CC(=O)Nc3ccccc32)cc1	-4%[59 µM]	36%	-2%	-11%	-5%	24%
COc1ccc(-c2nnc(SCC(=O)c3ccc(NC(C)=O)cc3)o2)cc1OC	1%[59 µM]	57%	x	-23%	-2%	x
OC(COc1ccc(Br)cc1)Cn1ccnc1 (stereo unspecified)	79µM*	-10%	x	-17%	-14%	2%
Cc1cc(CN(C)C(=O)CC2C(=O)NCCN2Cc2ccc(-c3ccccc3)cc2)on1 (stereo unspecified)	40µM*	16%	x	-32%	u	-1%
O=c1c(-c2cccs2)nc2cncnc2n1C1CC1	-4%[12.7 µM]	x	x	x	x	7%
O=c1cc(-c2ccccc2O)oc2c(O)c(O)ccc12	x	x	x	x	x	4µM*
Cc1ccc(NCC(O)C(O)C(O)CO)cc1C (stereo unspecified)	u	18%	0%	-24%	-25%	10%
CCCC[C@@H](C=O)NC(=O)[C@H](CC(C)C)NC(=O)OCc1ccccc1	-32%[59 µM]	x	x	x	x	2%
NC(=O)c1cc[n+](CC2=C(C(=O)O)N3C(=O)[C@@H](NC(=O)C(c4ccccc4)S(=O)(=O)[O-])[C@H]3SC2)cc1 (stereo partly specified)	-13%	u	-14%	1.1µM*	2%	11%
C=CCOC(=O)C(=O)/C=C/c1coc2ccccc2c1=O	-117%[59 µM]	9%	1%	-26%	u	45µM*
Cc1ccccc1-c1nc(SCC(=O)NCc2ccc(F)cc2)c2c(=O)n(C)c(=O)n(C)c2n1	-4%[59 µM]	14%[57 µM]	x	-6%	7%	x
